Results taken from PubChem BioAssay AID463173 (ICCB-Longwood Screening Facility, Harvard Medical School, 2010).
About 4,300 (8.3%) of roughly 52,000 compounds were called active. The sample holds actives, similar compounds and a random draw of the others, so the mix is not that of the screen. A number with no mark means an inactive call. Cut-off read from the data, not from the text of the source: active = survival mostly below about 52% (no sharp cut-off); inactive = mostly above about 56%.

The compounds below were run on DeltatarO mutant (assay: S. aureus survival, RN4220 and DeltatarO strains – OD600, teichoic acid synthesis inhibitors, primary screen (AID 463173)). Details: S. aureus RN4220 wild type/DeltatarO growth, OD600, 18 h, stronger effect = lower value, screened at 18.75 µg/mL (by protocol).

Structure (SMILES) | survival
CN(C)c1ccc(CNC(=O)C2CCN(S(=O)(=O)c3cn(C)cn3)CC2)cc1 | 0% (active)
CCOc1ccc(CC(=O)NCc2ccc3c(c2)CCN3C(=O)c2ccccc2)cc1OCC | 72%
COc1cccc(CSc2nc3n(n2)C(CC(C)C)C(C(=O)Nc2ccccc2C)=C(C)N3)c1 (stereo not drawn) | 87%
O=C(Cn1c2ncccc2c(=O)n1-c1ccccc1)NCc1ccccc1Cl | 68%
COc1ccc(C2=NN(C(=O)CCC(=O)O)C(c3ccccc3F)C2)cc1OC (stereo not drawn) | 89%
Cc1ccc(Nc2c(-c3c[nH]c4ccccc34)nc3cc(C)ccn23)cc1 | 80% (active)
Cc1ccc(-n2c(=O)c3c(c4cc(C)ccc4n3C)n(CC(=O)Nc3c(C)cccc3C)c2=O)cc1 | 123%
CC(C)(O)C1Cc2cc(/C=C/C(=O)O)c(O)cc2O1 (stereo not drawn) | 88%
COc1ccccc1-n1nc(-c2ccccc2)c2cnc3cc(C(F)(F)F)ccc3c21 | 81%
COc1ccc(CCNc2nc3c(c(=O)n(C)c(=O)n3C)n2Cc2ccccc2Cl)cc1OC | 75%
CC1=Nc2cc(C(=O)NCCc3ccc(Cl)cc3)ccc2Sc2c(C)ccc(C)c21 | 74%
COc1cc(NC(=O)Cn2c(=O)n(C(C)C)c(=O)c3oc4ccccc4c32)cc(OC)c1 | 47% (active)
COc1cc(C(=O)Nc2nnc(S(=O)(=O)N(C)c3ccccc3)s2)cc(OC)c1OC | 40% (active)
COc1ccc(Br)c2c1-c1nc(NC(=O)c3ccccc3F)sc1C2 | 69%
Cc1cc(NC(=O)c2ccc(Br)o2)cc(-c2nc3ccccc3o2)c1O | 98%
Cc1ccc(NC(=O)C2CCCN2S(=O)(=O)c2ccc3c(c2)n(C)c(=O)c(=O)n3C)cc1C (stereo not drawn) | 115%
CC1CCN(C(=O)Cn2c(=O)oc3cc(S(=O)(=O)N4CCCCC4)ccc32)CC1 | 86%
CCC(=O)Nc1ccc(-c2nc3ccc(NC(=O)CC)cc3[nH]2)cc1 | 66%
COc1ccc(OC)c(C2C(C(=O)Nc3ccc(C)cc3C)=C(C)Nc3c(C(=O)Nc4ccc(F)cc4)cnn32)c1 (stereo not drawn) | 96%
CCOC(=O)c1cnc2ccc(Cl)cc2c1Nc1ccc(OCC)cc1 | -5% (active)
Cc1cc(C)c(NC(=O)C2CCN(c3nnc(C)c4c(C)n(-c5ccccc5)nc34)CC2)c(C)c1 | 52% (active)
Cc1ccc2c(c1)C(=O)C(=O)N2Cc1ccc(OC(C)C)cc1 | 120%
COc1cccc(CNC(=O)CSC2=Nc3ccccc3C3=NC(C(C)C)C(=O)N23)c1 (stereo not drawn) | 69%
COC(=O)c1ccc(Cn2nnc3sc4c(c3c2=O)CCC(C)C4)cc1 (stereo not drawn) | 79%

Structure (SMILES) | survival
COc1ccccc1N1CCN(c2ncnc3c2nc2n3CCCC2)CC1 | 67%
COc1ccc(C(=O)NCCn2cc(SCc3cccc(F)c3)c3ccccc32)cc1OC | 52%
CCOC(=O)C1CCCN(C(=O)Cn2ncc3c(C)n(Cc4ccc(Cl)cc4)c(C)c3c2=O)C1 (stereo not drawn) | 59%
CCCS(=O)(=O)N1CCCC(C(=O)NCCCOC)C1 (stereo not drawn) | 77%
Cc1ccc(CNC(=O)CSc2ccc(-c3sc(-c4ccccc4)nc3C)nn2)cc1 | 93%
Cc1ccc2[nH]c3c(=O)n(CC(=O)N(C)Cc4ccccc4)ncc3c2c1 | -1% (active)
O=C(Nc1ccc2oc(-c3ccccc3F)nc2c1)c1ccccc1Cl | 49% (active)
CCOc1ccccc1NC(=O)c1cccc2c1C(=O)N(C1CCCCC1)C2 | 92%
COC(=O)CNC(=O)c1cc2sccc2n1Cc1ccccc1 | 97%
Cc1cc(C)c2oc(C(=O)NCCc3ccc(S(N)(=O)=O)cc3)cc(=O)c2c1 | 63%
CC1=Nc2cc(C(=O)NCc3ccccc3Cl)ccc2Sc2c(C)ccc(C)c21 | 79%
COc1ccc(-c2noc(-c3ccc(N4CCCC4)c([N+](=O)[O-])c3)n2)cc1OC | 59%
O=C(NC1CCCCC1)c1ccc2c(c1)N(Cc1ccccc1)C(=O)c1ccccc1S2 | 46% (active)
Cc1ccc2nc(-c3ccccc3F)c(Nc3ccc(Cl)cc3)n2c1 | 16%
Cc1ccc(-c2nnc(Nc3cccc(O)c3)c3ccccc23)cc1S(=O)(=O)N1CCCCC1 | 60%
COc1ccc(C2C(C(=O)Nc3cccnc3)=C(C)Nc3nc(SCc4ccccc4)nn32)cc1 (stereo not drawn) | 57%
CCCCOC(=O)c1ccc(NC(=O)c2ccc3c(c2)CCN3S(=O)(=O)c2ccccc2)cc1 | 57%
CCC(C(=O)Nc1cc(F)ccc1F)n1nc(-c2cc(C)ccc2C)ccc1=O (stereo not drawn) | 38% (active)
COc1ccc(Cl)cc1NC(=O)CN1c2ccccc2S(=O)(=O)c2ccccc21 | 75%
Cc1ccc(-n2ncc3c(N4CCN(CCO)CC4)ncnc32)cc1Cl | 101%
COc1cc(CN(C(=O)c2ccc(Cl)cc2)C2CCS(=O)(=O)C2)cc(OC)c1OC (stereo not drawn) | 69%
O=C(CCCc1nc(-c2ccccc2)no1)Nc1cc(C(F)(F)F)cc(C(F)(F)F)c1 | 19% (active)
CC(C)(C)c1ccc(C(=O)NCC(c2ccco2)S(=O)(=O)c2ccc(F)cc2)cc1 (stereo not drawn) | 126%
COc1ccc(NC(=O)c2ccco2)cc1NC(=O)c1cccc(F)c1 | 89%

Structure (SMILES) | survival
CCOc1ccc(-n2cc(C(=O)Nc3ccccc3OCC)c3cc(OC)c(OC)cc3c2=O)cc1 | 61%
COc1cc(Cl)c(C)cc1NC(=O)CCc1c(C)nc2c3cccnc3nn2c1C | 87%
CCN1CCN(C(c2ccccc2Cl)c2sc3nc(-c4ccco4)nn3c2O)CC1 (stereo not drawn) | 92%
COc1cc(C(=O)NCCSc2c(-c3ccccc3)[nH]c3ccccc23)cc(OC)c1OC | 68%
CC1=C(c2ccc(Cl)cc2)S(=O)(=O)N=C1N1CCN(c2cccc(C(F)(F)F)c2)CC1 | 71%
COc1ccc(-c2[nH]c(-c3ccccc3)nc2SCC(=O)Nc2ccc3c(c2)OCO3)cc1 | 51%
COc1cc(NC(=O)N2c3ccccc3Sc3ccccc32)cc(OC)c1 | 62%
N=C(N)N1CCN(CC(O)COc2ccccc2)CC1 (stereo not drawn) | 84%
CC(C)c1ccc(C2N3CC4(C)CN2CC(c2ccccc2)(C3)C4=O)cc1 (stereo not drawn) | 80%
CCOc1ccc(N(CC(=O)Nc2ccc3c(c2)OCO3)S(=O)(=O)c2ccccc2)cc1 | 87%
Cc1cc(C)c(CSc2nnc(C)n3c2cc2occc23)c(C)c1 | 40% (active)
CCCCn1c(COc2cccc(OC)c2)nc2ccccc21 | 57%
COc1ccc(-c2noc(-c3ccc(N4CCOCC4)c([N+](=O)[O-])c3)n2)cc1 | 46%
CCOc1ccc2nc(NCCNC(=O)C3CCCCC3)c(C#N)cc2c1 | 106%
CC(=O)C1=C(c2ccc(Cl)c(Cl)c2)N(C(C)=O)n2c(nnc2-c2ccccc2)S1 | 94%
COc1ccc(-n2c(=O)c3c4c(sc3n(Cc3ccccc3)c2=O)CN(C(C)=O)CC4)cc1OC | 67%
Cc1ccc(S(=O)(=O)N2C(=O)CCC2C(=O)N2CCCC2)cc1 (stereo not drawn) | 97%
CCOc1ccc(C2c3c(-c4cc(C)ccc4O)n[nH]c3C(=O)N2Cc2cccnc2)cc1OCC (stereo not drawn) | 72%
CCOC(=O)CSc1nc2c(sc3ccccc32)c(=O)n1CCc1ccccc1 | 60%
Cc1cccc(N2CCN(C(=O)c3cccn4c(=O)c5cc(Cl)ccc5nc34)CC2C)c1 (stereo not drawn) | 66%
CCn1c(CC2C(=O)N(C)c3ccc(Br)cc32)nc2ccccc2c1=O (stereo not drawn) | 70%
Cc1cc(NC(=O)COc2ccccc2)cc(-c2nc3ccccc3o2)c1O | 94%
O=C(NCC(c1cccs1)S(=O)(=O)c1ccccc1)c1ccc(C(F)(F)F)cc1 (stereo not drawn) | 90%
CCOC(=O)c1c(NC(=O)c2cc(C(C)C)on2)sc(C(C)=O)c1C | 123%

Structure (SMILES) | survival
Cc1cc(C)nc(SCc2noc(-c3ccc(Cl)cc3)n2)n1 | 97%
COc1ccc2cc(CNc3ccccc3)c(=O)n(CC(=O)Nc3ccc(C)cc3C)c2c1 | 0% (active)
COc1ccc(OC)c(-c2cc(C(=O)Nc3cnn(Cc4ccc(Cl)cc4Cl)c3)no2)c1 | 64%
CC(=O)N1CCc2c(sc3c2c(=O)n(-c2ccccc2Cl)c(=O)n3Cc2cccc(C)c2)C1 | 74%
COc1cccc(NC(=O)/C(C#N)=C\c2cn(Cc3ccc(C)cc3)c3ccccc23)c1 | 90%
CCn1cc(C(=O)NCCc2ccc(Cl)cc2)c(=O)c2cc(S(=O)(=O)N3CCC(C)CC3)ccc21 | 105%
O=C(Nc1ccc(-c2nc3cc(NC(=O)c4ccc(Cl)cc4)ccc3o2)cc1)c1ccc(Cl)cc1 | 88%
CC1Cc2ccccc2N1C(=O)CSc1nnnn1Cc1ccccc1 (stereo not drawn) | 91%
COc1ccc(S(=O)(=O)c2c(C)c(NS(=O)(=O)c3ccccc3)cc(C)c2O)cc1 | 67%
Cc1ccc(-c2cn(-c3cccc(Cl)c3)c(S(=O)(=O)CC(=O)Nc3ccccc3F)n2)cc1 | 61%
Cc1ccc(CSCCC(=O)NCc2ccc(F)cc2Cl)cc1 | 118%
CC(=O)N1CCCc2ccc(NS(=O)(=O)c3cccc(Cl)c3)cc21 | 80%
CCOC(=O)c1cnc2c(C)cc(Cl)cc2c1NCCc1ccc(OC)c(OC)c1 | 31% (active)
CCOC(=O)N1CCC(NC(=O)c2cnn(-c3ccccc3)c2C2CCN(C(=O)OC(C)(C)C)CC2)CC1 | 117%
CN1CCN(CCC(=O)Nc2ccc(Cl)cc2)CC1 | 61%
COc1cccc(NC(=O)CSc2nc3ccc(NC(=O)c4cccs4)cc3s2)c1 | 65%
O=C(NCCc1nc2ccccc2n1CCOc1ccc(Cl)cc1)C1CCCCC1 | 36% (active)
Cc1ccccc1Cc1c(C)nc2c(-c3ccccc3)c(C)[nH]n2c1=O | -3% (active)
CC(C)Sc1ncc(Cl)c(C(=O)Nc2nnc(C(C)C)s2)n1 | 69%
Cc1ccc(OCCCC(=O)Nc2sc3c(c2C(N)=O)CCCC3)cc1 | 53%
Cc1ccc2c(c1)-c1c(c(C(=O)NCCc3ccccc3)nn1C)CS2 | 37% (active)
